Among all 2,300 compounds or so, about 1,200 (52%) were called active. Inconclusive results (about 34%) are left out. The call rests on the fitted dose curve; in most records, active means well fitted inhibition curve with a large enough effect; inconclusive means small, poorly fitted or top-dose-only effect, or effect the other way; inactive means no such curve, though single readings can be large or run the other way. The set was probably picked from earlier hits. The list shows a part of the results.
test: Confirmation screen for delayed death inhibitors of the malarial parasite plastid, 48 hour incubation; further: nearly all actives have a fitted effect of over 65% in size; settings: P. falciparum-infected erythrocytes, luciferase growth; series mostly up to 28.7 µM
Summary of the method: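 Single-generation (48 h, 37 C) exposure of integrated firefly luciferase-reporter P. falciparum in red cells, 0.1% parasitemia at 2% hematocrit, Albumax-supplemented RPMI. Falling luciferase signal marks parasite growth inhibition.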
Potency means the concentration at half of the fitted maximal effect.

| SMILES | Potency |
| --- | --- |
| Cc1c(-c2ccccc2)nc2ccccc2c1C(=O)Nc1ccncc1 | 0.501 µM (active) |
| Nc1nonc1-n1nnc(C(=O)N/N=C/c2cccc(Cl)c2)c1-c1ccc2c(c1)OCO2 | 0.126 µM (active) |
| COc1ccc(NC(=O)Cc2ccc(Cl)cc2)cc1S(=O)(=O)N1CCCCC1 | 12.6 µM (active) |
| CCN(CC)c1ccc(/C=C/c2cccc[n+]2C)c(OC)c1 | 1.12 µM (active) |
| CN(C)c1cc[n+](CC(=O)Nc2ccc(OC(F)F)cc2)cc1 | 2.82 µM (active) |
| CC1C/C(=C/c2ccncc2)C(=O)/C(=C/c2ccncc2)C1 (stereo not given) | 3.98 µM (active) |
| Cc1ccc(/C=C/c2ccc(N(C)C)cc2)[n+](C)c1 | 1.26 µM (active) |
| COc1cc(C2Oc3ccccc3C=C2[N+](=O)[O-])cc(OC)c1OC (stereo not given) | 14.1 µM (active) |
| N=C(N)c1ccc(/C=C/c2ccc(C(=N)N)cc2O)cc1 | 0.708 µM (active) |
| O=C(NC1CCCC1)C1CC(=O)N(CCc2ccccc2)C1 (stereo not given) | inactive |
| CC(C)NC(=O)c1onc(CSc2cccc(F)c2)c1C(=O)O | inactive |
| Cc1ccc2c(c1)C1CC(C)(O2)N(c2cccc(C(=O)N3CCN(c4ccccn4)CC3)c2)C(=O)N1 (stereo not given) | 12.6 µM (active) |
| O=C(CCC1CCCCC1)NCCN1C2=NC[C@H](Cc3ccccc3)N2C[C@H]1Cc1ccc(O)cc1 | 11.2 µM (active) |
| CCN(CC)c1ccc(/C=N/NC(=S)NC)c(O)c1 | 10 µM (active) |
| Cc1nn(-c2ccccc2)c(N2CCCC2)c1/C=N/NC(=S)Nc1ccccc1F | 12.6 µM (active) |
| Cc1ccc(-n2nnnc2Sc2nc([N+](=O)[O-])nn2C)cc1C | 3.55 µM (active) |
| Cn1cnc([N+](=O)[O-])c1Sc1ccc(Br)cc1 | inactive |
| CNC(=S)N(CCc1c(C)[nH]c2ccc(C)cc12)Cc1cc(OC)c(OC)c(OC)c1 | 12.6 µM (active) |
| O=C(COc1ccccc1Cl)NC(=S)N1CCc2ccccc21 | 12.6 µM (active) |
| CC(C)N=C(NS(=O)(=O)c1ccccc1)C(Cl)(Cl)Cl | 5.01 µM (active) |
| CNC(=S)N(CCc1c(C)[nH]c2ccc(Cl)cc12)Cc1cccnc1 | 14.1 µM (active) |
| COC(=O)[C@@]1(Cc2ccc(F)cc2)[C@@H]2[C@@H](CC(=O)[C@H]2CC(=O)C(=O)N(C)C)CN1C(=O)c1ccccc1 | 11.2 µM (active) |

| SMILES | Potency |
| --- | --- |
| CC1CN(C(=O)N2c3ccccc3Sc3ccccc32)CC(C)O1 (stereo not given) | 14.1 µM (active) |
| Cc1cccc(C)c1N1CCN(C(=O)c2ccc3c(c2)OCO3)CC1 | 15.8 µM (active) |
| C=C1C(=O)O[C@@H]2C[C@@H](C)[C@@H]3C=CC(=O)[C@@]3(C)[C@@H](OC(C)=O)[C@H]12 | 1.58 µM (active) |
| COCCN(C(=S)Nc1ccc(OC)c(Cl)c1)C1CCN(C(C)C)CC1 | 14.1 µM (active) |
| COc1cccc(NC(C)C(=O)Nc2cc([N+](=O)[O-])ccc2Cl)c1 (stereo not given) | 3.16 µM (active) |
| CCOc1ccc(Cl)cc1C1=CC(=O)C[C@H](c2ccc(OC)cc2)C1 | 14.1 µM (active) |
| COc1ccc(-c2c(C(C)=O)c(C)n(C)c2C)cc1 | 12.6 µM (active) |
| Cc1cccc(NC(=O)CSc2nc3ccccc3nc2N2CCCCC2)c1 | 11.2 µM (active) |
| CC(C)C[C@@H](CN=[N+]=[N-])N1CCN(C)CCC1=O | inactive |
| Cc1nc2scc(C)n2c(=O)c1S(=O)(=O)NCc1ccccc1Cl | inactive |
| COC(=O)C(=Cc1ccccc1[N+](=O)[O-])C(=O)OC | 4.47 µM (active) |
| NC1=NC[C@@H](Cc2ccc(O)cc2)N1CCc1cccc(F)c1 | 10 µM (active) |
| CCOC(=O)c1c[nH]c2cc(OCC(C)C)c(OCC(C)C)cc2c1=O | 0.199 µM (active) |
| CC(C)N1CCC(N2CCN(Cc3ccc(-c4ccc(Cl)cc4)o3)CC2CCO)CC1 (stereo not given) | 6.31 µM (active) |
| COc1ccc(S(=O)(=O)N(C)c2ccc(C(=O)Nc3cccnc3)cc2)cc1OC | 14.1 µM (active) |
| Cc1onc(-c2c(F)cccc2Cl)c1-c1nnc(-c2ccc(C(F)(F)F)cc2)o1 | 5.62 µM (active) |
| COc1cccc(NC(=O)c2ccc(CN3CCN(c4ccccc4)CC3)cc2)c1 | 15.8 µM (active) |
| CN1c2ccccc2C(C)(C)C12CC(c1ccc(S(=O)(=O)N3CCCCC3)cc1)=NO2 (stereo not given) | 5.62 µM (active) |
| CSc1ccccc1NC(=O)CN1CCN(S(=O)(=O)c2ccccc2[N+](=O)[O-])CC1 | 14.1 µM (active) |
| O=C(O)c1ccc(/C=N/NC(=O)c2ccc3c(c2)OCCO3)cc1 | inactive |
| O=C(NCc1cccnc1)/C(=C\c1ccc(-c2cccc(Cl)c2)o1)S(=O)(=O)c1ccccc1 | 12.6 µM (active) |
| O=C(Nc1ccccc1C(F)(F)F)N1CCN(c2ccc3nnc(-c4ccc(F)cc4)n3n2)CC1 | 7.08 µM (active) |

| SMILES | Potency |
| --- | --- |
| Cc1ccc2cc(C)c(SCC(=O)NCc3ccco3)nc2c1 | inactive |
| C=CCNC(=O)c1onc(CSc2ccc(C)c(C)c2)c1C(=O)O | inactive |
| CCc1ccc(NC(=O)CSc2nc3n[nH]c(C)c3c(=N)n2-c2cccc(OC)c2)cc1 | 5.62 µM (active) |
| N=c1c2c(n(Cc3ccc(Cl)c(Cl)c3)c3c1CCC3)CCCC2 | 0.355 µM (active) |
| Cc1ccc(CN2CCCCC2C(=O)Nc2ccc(Oc3cccnc3)cc2)o1 (stereo not given) | 11.2 µM (active) |
| COc1ccc(CN(C(=O)/C=C/C(=O)c2ccc(OC)cc2O)C(C(=O)NC2CCCCC2)c2ccncc2)cc1 (stereo not given) | 7.94 µM (active) |
| O=C(c1ccc(Cl)cc1)C(Cn1cncn1)C(Sc1ccccc1)c1ccccc1 (stereo not given) | 14.1 µM (active) |
| COc1ccc(-c2c(-c3ccc(OC)c(C)c3O)n[nH]c2C)cc1 | 14.1 µM (active) |
| O=C(Cc1cccs1)NCCc1ccc(Cl)cc1 | 4.47 µM (active) |
| Cc1ccc(C(=O)Nc2ccccc2SCC2CSc3nc4ccccc4c(=O)n32)cc1 (stereo not given) | 11.2 µM (active) |
| CC1(C)CC(=O)c2sc(NC(=O)CCS(=O)(=O)c3ccccc3)nc2C1 | inactive |
| CS(=O)(=O)N1CCN(c2ccc(NC(=O)c3ccc([N+](=O)[O-])o3)cc2)CC1 | 11.2 µM (active) |
| CCOc1ccccc1NC(=O)/C(C#N)=C/c1cccnc1 | 14.1 µM (active) |
| CC[C@]1([C@H]2O[C@@H]([C@@H]3O[C@](O)(CO)[C@@H](C)C[C@H]3C)C[C@H]2C)CC[C@@H]([C@]2(C)CC[C@@]3(C[C@@H](O)[C@@H](C)[C@@H]([C@H](C)[C@H](OC)[C@H](C)C(=O)O)O3)O2)O1 | 0.141 µM (active) |
| N#CC(C#N)=C1C=CC=CN1/C(=C\c1ccco1)C(=O)c1ccc(Cl)cc1 | 14.1 µM (active) |
| Nc1cc[n+](CC(=O)c2ccc3c(c2)OCCO3)cc1 | 7.08 µM (active) |
| COCCCNC(=O)c1cc2cc3cc(OC)ccc3nc2o1 | 5.01 µM (active) |
| O=C(c1ccc(CS(=O)c2ccccc2Cl)o1)N1CCN(c2ccccn2)CC1 (stereo not given) | 11.2 µM (active) |
| CC(=O)/C(C#N)=C1\NC(=O)C(Cc2cc(Cl)ccc2Cl)S1 (stereo not given) | 14.1 µM (active) |
| O=C(c1ccc2c(c1)N(Cc1cccc(Cl)c1)C(=O)c1ccccc1S2(=O)=O)N1CCN(c2ccccn2)CC1 | 3.98 µM (active) |
| CCCCSc1nnc(-c2cc3c(C(F)(F)F)nn(C)c3s2)n1C | 12.6 µM (active) |
| Cc1cc(NC(=O)CN2C(=O)NC(c3ccccc3)(c3ccc(C)c(C)c3)C2=O)no1 (stereo not given) | 14.1 µM (active) |

| SMILES | Potency |
| --- | --- |
| Cc1noc(C)c1C(=O)Nc1nc(-c2ccc(F)cc2)cs1 | inactive |
| CCOC(=O)C1=C(NC(=S)NC(=O)c2ccccc2)c2ccccc2CC1(C)CC (stereo not given) | 11.2 µM (active) |
| Cc1cc(C(C)(C)C)cc(C)c1CCNC(=O)c1c(C)noc1C | 12.6 µM (active) |
| CCc1c(C)nc2nc(SCc3ccccc3Cl)[nH]n2c1=O | inactive |
| COCCn1c(SCC(=O)Nc2ncc(Cl)c(C)c2Cl)nc2ccccc21 | inactive |
| Clc1cccc(OCCCCCN2CCOCC2)c1 | inactive |
| CC(C)N1CCc2c(sc(NC(=S)NC(=O)c3ccccc3)c2C#N)C1 | 10 µM (active) |
| C=CCNC(=O)c1onc(CSc2cccc(Cl)c2)c1C(=O)O | inactive |
| CC(C)(C)Nc1nc(Cl)nc(NC2CCCCC2)n1 | 14.1 µM (active) |
| CCCCN(CCCNC(=O)C1CCN(C(=O)c2cc3sccc3n2C)CC1)Cc1ccccc1 | 5.62 µM (active) |
| Oc1cccc2ccc(/C=C/c3ccccc3Br)nc12 | 2.82 µM (active) |
| CC(CCc1ccccc1)NC(=O)COC(=O)c1ccc(S(C)(=O)=O)c([N+](=O)[O-])c1 (stereo not given) | inactive |
| CC(C)(C)C(=O)/C(=C\c1cccc([N+](=O)[O-])c1)n1cncn1 | 14.1 µM (active) |
| O=C(Nc1ccccc1SCC1CSc2nc3ccccc3c(=O)n21)c1ccccc1Cl (stereo not given) | 11.2 µM (active) |
| CN(C)c1ccc2nc3ccc(=[N+](C)C)cc-3sc2c1 | 0.0794 µM (active) |
| CCC(CC)COC(=O)C1=C(C)NC(=O)NC1c1ccccc1Br (stereo not given) | 12.6 µM (active) |
| O=C(CCCO)NNc1c2ccccc2nc2ccccc12 | 11.2 µM (active) |
| COc1ccc(/C=C2\CN(Cc3ccccc3)C/C(=C\c3ccc(OC)c(O)c3)C2=O)cc1O | 0.891 µM (active) |
| O=C(COc1ccccc1)Nc1nnc(-c2ccc(F)cc2)o1 | inactive |

Reference: PubChem BioAssay AID504850 (National Center for Advancing Translational Sciences (NCATS), 2011)
